{"source": "PubChem BioAssay", "note": "Unmarked numbers belong to inactive results. No rule for the calls is given here."}
{"biological_target": "Pantothenate synthetase (Mycobacterium tuberculosis (strain ATCC 25618 / H37Rv)) (UniProt P9WIL5)", "sequence (P9WIL5 whole entry, looked up)": "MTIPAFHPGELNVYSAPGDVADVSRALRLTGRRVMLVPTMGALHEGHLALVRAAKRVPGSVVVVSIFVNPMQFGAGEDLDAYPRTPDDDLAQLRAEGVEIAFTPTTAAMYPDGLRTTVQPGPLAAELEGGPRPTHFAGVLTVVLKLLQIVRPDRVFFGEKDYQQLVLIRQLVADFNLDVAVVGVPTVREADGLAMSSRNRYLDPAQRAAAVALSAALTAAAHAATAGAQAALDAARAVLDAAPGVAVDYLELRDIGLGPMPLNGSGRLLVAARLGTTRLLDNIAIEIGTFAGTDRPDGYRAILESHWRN", "test": "Recombinant Mtb pantothenate synthetase (PanC) inhibitors, coupled enzyme, confirmatory (AID 375);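 also: 0% = full reaction with vehicle and 100% = no enzyme background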", "settings": "coupled enzyme assay; at 10 µM, active compounds read high", "units": {"inhibition": "%"}}
{"smiles": "Cc1nc2ccc(F)cc2cc1C(=O)NCC1CCCO1", "note": "(stereo not given)", "inhibition": 0}
{"smiles": "Cc1ccc(Cn2nnc3c(=O)[nH]c(C4CCN(C(=O)c5cccs5)CC4)nc32)cc1", "inhibition": 0}
{"smiles": "CCOC(=O)CNC(=O)C(Cc1ccccc1)NS(=O)(=O)c1ccc2c(c1)CCC(=O)N2", "note": "(stereo not given)", "inhibition": 0}
{"smiles": "Cc1cc(C)c(NC(=O)CSc2nnc(-c3ccncc3)n2Cc2ccco2)c(C)c1", "inhibition": 0}
{"smiles": "COC(=O)c1ccc2ncccc2c1", "inhibition": 0}
{"smiles": "CCN1C(=O)/C(=C/N(C)c2ccccc2)OC1=S", "inhibition": 4}
{"smiles": "CCOc1ccc(NS(=O)(=O)c2cc(Cl)ccc2OC)cc1", "inhibition": 4}
{"smiles": "O=C(O)CN1C(=O)CNC1=O", "inhibition": 0}
{"smiles": "COc1cc(OC)cc(C(=O)NCc2n[nH]c(=S)n2-c2ccccc2OC)c1", "inhibition": 0}
{"smiles": "Cc1[nH]c(=O)[nH]c(=O)c1S(=O)(=O)N1CCN(c2cccc(Cl)c2)CC1", "inhibition": 1}
{"smiles": "O=C(C1=C(O)C(=O)N(c2ncccn2)C1c1cccc(Cl)c1)c1ccco1", "note": "(stereo not given)", "inhibition": 0}
{"smiles": "COC(=O)CC(C(=O)Nc1cc(C(=O)OC)cc(C(=O)OC)c1)N1CCN(C)CC1", "note": "(stereo not given)", "inhibition": 3}
{"smiles": "Cc1ccc(C(=O)N2CCN(C(=O)c3ccc(C)c(C)c3)C(C)C2)cc1C", "note": "(stereo not given)", "inhibition": 7}
{"smiles": "CC(=O)Nc1cc(NC(C)=O)cc(C(=O)OCC(=O)N2CC(C)OC(C)C2)c1", "note": "(stereo not given)", "inhibition": 2}
{"smiles": "CCOC(=O)c1ccc(NC(=O)COc2ccc(-n3cnnn3)cc2)cc1", "inhibition": 0}
{"smiles": "CC1(C)S[C@@H]2[C@H](NC(=O)C(C(=O)O)c3ccccc3)C(=O)N2[C@H]1C(=O)O", "note": "(stereo not given in full)", "inhibition": 0}
{"smiles": "O=C(NCc1nc2ccccc2[nH]1)c1ccco1", "inhibition": 0}
{"smiles": "CCc1nnc2sc(-c3cc(-c4ccccc4)nc4ccccc34)nn12", "inhibition": 3}
{"smiles": "COc1cccc(C(=O)CSc2nnc(COc3cccc4cccnc34)o2)c1", "inhibition": 0}
{"smiles": "CCOc1cc(C(=O)Nc2ncccn2)cc(OCC)c1OCC", "inhibition": 2}
{"smiles": "Cn1cnc(S(=O)(=O)Nc2ccc(C(F)(F)F)cc2)c1", "inhibition": 0}
{"smiles": "COc1ccc(-c2ccc(-c3noc(-c4ccccc4OC)n3)c(OC)n2)cc1", "inhibition": 0}
{"smiles": "O=S(=O)(NCC(O)COCc1ccco1)c1cccs1", "note": "(stereo not given)", "inhibition": 2}
{"smiles": "COc1oc(-c2ccccc2)nc1C(F)(F)F", "inhibition": 0}
{"smiles": "CC1CCCCN1CCNC(=O)c1ccc2c(=O)n(CCc3ccccc3)c(=O)[nH]c2c1", "note": "(stereo not given)", "inhibition": 0}
{"smiles": "COc1ccc(-c2[nH]nc3c2C(c2ccccc2OC(=O)N2CCOCC2)C(C#N)=C(N)O3)cc1", "note": "(stereo not given)", "inhibition": 5}
{"smiles": "CCCCOc1ccc(C(=O)Nn2cnnc2)cc1", "inhibition": 1}
{"smiles": "Cc1ccc(C(=O)Nc2nc3c(s2)CCCC3)o1", "inhibition": 2}
{"smiles": "COc1ccc(S(=O)(=O)N(C)C2CCN(C)CC2)cc1", "inhibition": 0}
{"smiles": "Nc1nc(Cl)nc2c1ncn2[C@@H]1O[C@H](CO)[C@@H](O)[C@H]1O", "inhibition": 3}
{"smiles": "CCC(=O)N1CCc2cc(S(=O)(=O)CCC(=O)Nc3nc(C)cs3)ccc21", "inhibition": 5}
{"smiles": "COc1ccccc1N1CC(C(=O)Nc2cccc(C(=O)O)c2)CC1=O", "note": "(stereo not given)", "inhibition": 0}
{"smiles": "COc1ccccc1-c1noc(-c2ccco2)n1", "inhibition": 6}
{"smiles": "CCOC(=O)CSc1nnc(-c2ccc(Cl)cc2Cl)o1", "inhibition": 2}
{"smiles": "COc1ccc2nc(C)cc(N3CCOCC3)c2c1", "inhibition": 0}
{"smiles": "Nc1nc2c(ncn2COCCO)c(=O)[nH]1", "inhibition": 0}
{"smiles": "CCn1cc(/C=C(/C#N)S(=O)(=O)c2ccccc2)cn1", "inhibition": 2}
{"smiles": "O=C(CSc1nnc(CNC(=O)c2cccs2)o1)NCCc1ccccc1", "inhibition": 0}
{"smiles": "COc1ccc(CC(=O)NCc2nnc(SCC(=O)Nc3nccs3)n2-c2ccccc2)cc1", "inhibition": 0}
{"smiles": "COc1ccc(-c2nsc(SCC(=O)Nc3cc(C)on3)n2)cc1", "inhibition": 0}
